The source of these data is PubChem BioAssay (Tox21).

Inconclusive results are not listed. Values without a mark were called inactive. Activity calls are given as the source filed them. Calls come from the whole dose curve; as a rule, active = well fitted cell-killing curve with a large enough effect in the repeat runs; inconclusive = weak or mixed curves, or effect the other way; inactive = flat fitted curve, though single readings scatter.
% is set by controls: 0 for no effect and ±100 for the full control effect; potency is the fitted concentration of half-maximal effect.

This experiment can be described thus: cAMP Responsive Elements (CRE) small molecule agonists, cell-based qHTS assay: qHTS cell viability counter screen (AID 2060914). Note: nearly all actives have a fitted effect of over 50% in size. As to conditions: CRE-bla HEK293T viability, CellTiter-Glo luminescence, 5 h; series mostly up to 92.4 µM; activity change, negative = cytotoxicity: at the top concentration. The gist of the method:
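Cells are seeded and incubated 18 h, treated with compounds in DMSO for 3 h, read for the bla reporter, then given CellTiter-Glo; luminescence is measured after 30 min at room temperature.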
Background: In qHTS, concentration-response curves come from the screen itself.
For `CCC1(CC)C(=O)NC(=O)NC1=O`, the “activity change, negative = cytotoxicity” value is 4.64% [at 42.5 µM]. On the same count and under the same terms, in the case of `N#CC(Cl)Cl` it was 1.87%; in that of `ClC1=C(Cl)[C@]2(Cl)[C@@H]3[C@@H](Cl)[C@@H](Cl)C[C@@H]3[C@@]1(Cl)C2(Cl)Cl`, -5.74%. On the same count and under the same terms, in the case of `FC(Cl)(Cl)C(F)(Cl)Cl` it was 18.7%; in that of `Cc1cc(C)c(C(=O)P(=O)(C(=O)c2c(C)cc(C)cc2C)c2ccccc2)c(C)c1`, -9.97%; in that of `CCOP(=S)(NC(C)C)Oc1ccccc1C(=O)OC(C)C` (configuration not stated), -16.8%. For `COP(=O)(OC)O/C(=C/Cl)c1cc(Cl)c(Cl)cc1Cl`, the “activity change, negative = cytotoxicity” value is -3.67%.

Take `COc1cccc(C(=O)NN(C(=O)c2cc(C)cc(C)c2)C(C)(C)C)c1C`: the “activity change, negative = cytotoxicity” value was -6.68%. `CCCCCCCCCCCCCCCC[n+]1ccccc1`: the Potency is 47.9 µM (active) [middle of 4 runs]. With `CCCSP(=O)(OCC)SCCC`, the “activity change, negative = cytotoxicity” value was -14.6%. For `ClC(Cl)(Cl)Cl`, the “activity change, negative = cytotoxicity” value was -4.63%.

`O=C(NCNC(=O)NC1C(=O)NC(=O)N1CO)NC1C(=O)NC(=O)N1CO` (configuration not stated): the “activity change, negative = cytotoxicity” value is 13.3%.

Consider `ClC1=C(Cl)C2(Cl)C3C(Cl)C(Cl)CC3C1(Cl)C2(Cl)Cl` (configuration not stated), for which the Potency is 54.5 µM (active).

For `Oc1c(I)cc(I)cc1I`, the “activity change, negative = cytotoxicity” value is 7.61%. Same read-out and setting: in the case of `CC(C)COP(=O)(OCC(C)C)OCC(C)C` it was -3.66%. On the same count and under the same terms, the result for `S=C=S` reads 0.988%; that for `OCC(c1ccc(Cl)cc1)c1ccc(Cl)cc1`, -18.9%; that for `CCN(CC)N=O`, -12.7%.

Turning to `COC(=O)N(OC)c1ccccc1COc1ccn(-c2ccc(Cl)cc2)n1`, the Potency is 5.45 µM (active). Turning to `c1ccc2c(c1)Sc1ccccc1N2CC1CN2CCC1CC2` (configuration not stated), the “activity change, negative = cytotoxicity” value was -9.6% [at 42.5 µM]. On to `[Cd+2].[Cl-].[Cl-]`, for which the Potency entry was “inactive”. `CN1CC[C@]23c4c5ccc(O)c4O[C@H]2[C@@H](O)C=C[C@H]3[C@H]1C5`: the “activity change, negative = cytotoxicity” value was 1.45%.
